Measurements taken from PubChem BioAssay (Tox21).
Unmarked numbers belong to inactive results. Results filed as inconclusive are left out. Entries that show only a call come without a potency. The source made the active and inactive calls. Unless noted, calls follow the shape of the dose curve; as a rule, active = well fitted curve in the direction sought with a large enough effect in the repeat runs; inconclusive = weak or mixed curves; inactive = no such curve, though single readings can be large; an effect the other way counts as inactive or inconclusive.

Tests used:
[1] = qHTS assay to identify small molecule agonists of the hypoxia (HIF-1) signaling pathway (AID 1224846; active = well fitted activation curve with a large enough effect in the signal ratio in the repeat runs, not every such curve was filed as active; the % refers to the signal ratio)
Outline: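 Hypoxia-pathway activation was scored as increased beta-lactamase from an HRE-controlled reporter in ME-180 cells; plated at 2,000 cells per well with 0.5% dialyzed FBS, they were exposed 17 hrs to compounds and then given CCF4-AM.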

[2] = qHTS assay to identify small molecule antagonists of the estrogen related receptor (ERR) signaling pathway from Tox21 library (AID 1224848); also: nearly all actives have a fitted effect of over 50% in size; also: potency is read from the fitted curve at half-maximal effect
Outline: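 Antagonist-mode screen of the Tox21 10K library in an NTP-provided ERR reporter cell line; 18 h compound exposure at 37 C, luminescence measured with ONE-Glo.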

[3] = qHTS assay to identify small molecule agonists of the estrogen related receptor (ERR) signaling pathway from Tox21 library (AID 1224849; calls by dose curve; also: nearly all actives have a fitted effect of over 15% in size); conditions: ERR reporter cell line, ONE-Glo luciferase, 18 h; at 92.4 µM (top of the series) unless noted
Outline: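 Six hours post-seeding at 37 C/5% CO2, ERR cells receive DMSO-solubilised compounds; after 18 h at 37 C, ONE-Glo reagent is applied and luminescence recorded.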

[4] = qHTS RealTime-Glo MT Cell Viability Assay in HepG2 cells - 24 hour (AID 1224867); also: nearly all actives have a fitted effect of over 50% in size; also: potency is read from the fitted curve at half-maximal effect
Outline: (§1)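 Luminescence read-out: viable HepG2 cells reduce a prosubstrate to a NanoLuc substrate, giving a signal proportional to live cell number. Reads taken at 0, 8, 16, 24, 32 and 40 h of compound exposure at 37 C.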

[5] = qHTS RealTime-Glo MT Cell Viability Assay in HEK293 cells - 32 hour (AID 1224868); also: nearly all actives have a fitted effect of over 50% in size; also: potency is read from the fitted curve at half-maximal effect
Outline: (§2)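 Nonlytic real-time viability readout: viable cells convert prosubstrate to NanoLuc substrate, giving luminescence proportional to live cell number. HEK293, 600 cells/well, compound added after 5 h, continuous culture at 37 C.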

[6] = A CellTox Green Cytotoxicity Assay to monitor cytotoxicity in HEK293 cells - 0 hour (AID 1224869); also: nearly all actives have a fitted effect of over 50% in size
Outline: (§3)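 Seeding of HEK293 cells together with cytotoxicity dye preceded a 5 h incubation at 37 C/5% CO2. Test compounds in DMSO were then added and fluorescence monitored across 40 h.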

[7] = qHTS RealTime-Glo MT Cell Viability Assay in HepG2 cells - 40 hour (AID 1224870); also: nearly all actives have a fitted effect of over 50% in size; also: potency is read from the fitted curve at half-maximal effect
Outline: (§4)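 Real-time viability: cells seeded at 600 per well together with NanoLuc and cell-permeant prosubstrate, compounds added after 5 h incubation. Luminescence tracked at 0, 8, 16, 24, 32 and 40 h of exposure.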

[8] = qHTS RealTime-Glo MT Cell Viability Assay in HEK293 cells - 16 hour (AID 1224872); also: nearly all actives have a fitted effect of over 50% in size; also: potency is read from the fitted curve at half-maximal effect
Outline: as §2

[9] = qHTS RealTime-Glo MT Cell Viability Assay in HepG2 cells - 8 hour (AID 1224873); also: nearly all actives have a fitted effect of over 55% in size; also: potency is read from the fitted curve at half-maximal effect
Outline: as §4

[10] = A CellTox Green Cytotoxicity Assay to monitor cytotoxicity in HEK293 cells - 24 hour (AID 1224875); also: nearly all actives have a fitted effect of over 45% in size; also: potency is read from the fitted curve at half-maximal effect
Outline: as §3

[11] = A CellTox Green Cytotoxicity Assay to monitor cytotoxicity in HepG2 cells - 16 hour (AID 1224876); also: nearly all actives have a fitted effect of over 45% in size; also: potency is read from the fitted curve at half-maximal effect
Outline: (§5)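 Nonlytic assay: viable cells exclude the dye, so fluorescence scales with cell death. HepG2 at 600 cells/well, compounds added after 5 h, signal read across 40 h.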

[12] = qHTS RealTime-Glo MT Cell Viability Assay in HepG2 cells - 32 hour (AID 1224877); also: nearly all actives have a fitted effect of over 55% in size; also: potency is read from the fitted curve at half-maximal effect
Outline: as §1

[13] = A CellTox Green Cytotoxicity Assay to monitor cytotoxicity in HepG2 cells - 24 hour (AID 1224878); also: nearly all actives have a fitted effect of over 45% in size; also: potency is read from the fitted curve at half-maximal effect
Outline: as §5

[14] = A CellTox Green Cytotoxicity Assay to monitor cytotoxicity in HepG2 cells - 40 hour (AID 1224879); also: nearly all actives have a fitted effect of over 40% in size; also: potency is read from the fitted curve at half-maximal effect
Outline: as §5

[15] = qHTS RealTime-Glo MT Cell Viability Assay in HEK293 cells - 0 hour (AID 1224880); also: nearly all actives have a fitted effect of over 45% in size; also: potency is read from the fitted curve at half-maximal effect
Outline: (§6)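 Tox21 screen in HEK293 using RealTime-Glo MT chemistry, with cells and reagent co-dispensed. Luminescence proportional to viable cell number was captured at intervals during 40 h compound exposure at 37 C.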

[16] = A CellTox Green Cytotoxicity Assay to monitor cytotoxicity in HEK293 cells - 32 hour (AID 1224881); also: nearly all actives have a fitted effect of over 40% in size; also: potency is read from the fitted curve at half-maximal effect
Outline: as §3

[17] = A CellTox Green Cytotoxicity Assay to monitor cytotoxicity in HepG2 cells - 0 hour (AID 1224882); also: nearly all actives have a fitted effect of over 35% in size
Outline: as §5

[18] = qHTS assay to identify small molecule agonists of H2AX - cell viability counter screen (AID 1224847; calls by dose curve; also: nearly all actives have a fitted effect of over 30% in size; also: potency is read from the fitted curve at half-maximal effect)
Outline: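 We seed wild-type CHO-K1 cells overnight, treat them for 3 hr at 37C with compounds in 15-concentration series, and quantify remaining viability by CellTiter-Glo luminescence.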

[19] = A CellTox Green Cytotoxicity Assay to monitor cytotoxicity in HEK293 cells - 40 hour (AID 1224871); also: nearly all actives have a fitted effect of over 45% in size; also: potency is read from the fitted curve at half-maximal effect
Outline: as §3

[20] = qHTS RealTime-Glo MT Cell Viability Assay in HEK293 cells - 40 hour (AID 1224874); conditions: RealTime-Glo luminescence; max response: active compounds read low; also: nearly all actives have a fitted effect of over 50% in size; also: potency is read from the fitted curve at half-maximal effect
Outline: as §6

FC(F)(F)c1cccc(C2=CCN(CCc3ccc4ccccc4c3)CC2)c1
outcome [1]: inactive | Potency [2]: inactive | activity change, positive = activation [3]: -0.643% [at 42.5 µM] | Potency [4]: inactive | Potency [5]: inactive | Potency [6]: inactive | Potency [7]: inactive | Potency [8]: inactive | Potency [9]: inactive | Potency [10]: inactive | Potency [11]: inactive | Potency [12]: inactive | Potency [13]: inactive | Potency [14]: inactive | Potency [15]: inactive | Potency [16]: inactive | Potency [17]: inactive

O=C1C=CC(=O)c2ccccc21
Potency [18]: 20.1 µM (active) | Potency [2]: 27.3 µM (active) | activity change, positive = activation [3]: -74.8% | Potency [4]: 21.9 µM (active) | Potency [5]: 5.49 µM (active) | Potency [6]: inactive | Potency [7]: 24.5 µM (active) | Potency [19]: 3.89 µM (active) | Potency [8]: 5.49 µM (active) | Potency [20]: 4.9 µM (active) | Potency [10]: 6.92 µM (active) | Potency [11]: 13.8 µM (active) | Potency [12]: 24.5 µM (active) | Potency [13]: 12.3 µM (active) | Potency [14]: 12.3 µM (active) | Potency [15]: 12.3 µM (active) | Potency [16]: 6.16 µM (active) | Potency [17]: inactive

N#CCCO
outcome [1]: inactive | Potency [18]: inactive | Potency [5]: inactive | Potency [7]: inactive | Potency [19]: inactive | Potency [8]: inactive | Potency [9]: inactive | max response [20]: 5.8% | Potency [10]: inactive | Potency [11]: inactive | Potency [12]: inactive | Potency [13]: inactive | Potency [14]: inactive | Potency [15]: inactive | Potency [16]: inactive | Potency [17]: inactive

CCc1nn(C)c(C(=O)NCc2ccc(C(C)(C)C)cc2)c1Cl
Potency [18]: 56.6 µM (active) | Potency [2]: 0.0486 µM (active) | activity change, positive = activation [3]: -58.3% | Potency [4]: inactive | Potency [5]: 0.0347 µM (active) | Potency [6]: inactive | Potency [7]: inactive | Potency [8]: 0.0871 µM (active) | Potency [9]: inactive | Potency [20]: 0.0977 µM (active) | Potency [11]: inactive | Potency [13]: inactive | Potency [14]: inactive | Potency [15]: inactive | Potency [16]: inactive | Potency [17]: inactive

CC(=O)/C=C/c1ccc2c(c1)OCO2
outcome [1]: inactive | Potency [2]: 43.5 µM (active) | activity change, positive = activation [3]: -46.7% | Potency [4]: inactive | Potency [5]: inactive | Potency [7]: inactive | Potency [19]: inactive | Potency [8]: inactive | max response [20]: -11.6% | Potency [10]: inactive | Potency [11]: inactive | Potency [12]: inactive | Potency [14]: 49.2 µM (active) | Potency [15]: inactive | Potency [16]: inactive | Potency [17]: inactive

Cc1ccc(OP(=O)(Oc2ccccc2)Oc2ccccc2)cc1
outcome [1]: inactive | activity change, positive = activation [3]: -20.3% | Potency [4]: inactive | Potency [5]: inactive | Potency [6]: inactive | Potency [7]: inactive | Potency [19]: inactive | Potency [8]: inactive | Potency [9]: inactive | max response [20]: -19.8% | Potency [10]: inactive | Potency [11]: inactive | Potency [12]: inactive | Potency [13]: inactive | Potency [14]: inactive | Potency [15]: inactive | Potency [16]: inactive | Potency [17]: inactive

C[C@@H]1O[C@@H](O[C@@H]2C=C3CC[C@@H]4[C@H](CC[C@]5(C)[C@@H](c6ccc(=O)oc6)CC[C@]45O)[C@@]3(C)CC2)[C@H](O)[C@H](O)[C@H]1O
outcome [1]: inactive | Potency [2]: 0.0335 µM (active) | activity change, positive = activation [3]: -58.9% [at 42.5 µM] | Potency [4]: inactive | Potency [5]: 0.0213 µM (active) | Potency [6]: inactive | Potency [7]: inactive | Potency [19]: inactive | Potency [9]: inactive | Potency [20]: 0.019 µM (active) | Potency [10]: inactive | Potency [11]: inactive | Potency [12]: inactive | Potency [13]: inactive | Potency [14]: inactive | Potency [15]: inactive | Potency [16]: inactive | Potency [17]: inactive

Oc1cccc(-c2ccccc2)c1
outcome [1]: inactive | Potency [2]: inactive | Potency [4]: inactive | Potency [6]: inactive | Potency [7]: inactive | Potency [19]: inactive | Potency [9]: inactive | Potency [10]: inactive | Potency [11]: inactive | Potency [12]: inactive | Potency [13]: inactive | Potency [14]: inactive | Potency [15]: inactive | Potency [16]: inactive

COC12CC[C@@]3(C[C@@H]1C(C)(O)C(C)(C)C)[C@H]1Cc4ccc(O)c5c4[C@@]3(CCN1CC1CC1)[C@H]2O5 (stereo partly specified)
Potency [18]: 28.2 µM (active) | Potency [2]: 27.1 µM (active) | activity change, positive = activation [3]: -68% | Potency [4]: 43.4 µM (active) | Potency [5]: 24.4 µM (active) | Potency [6]: inactive | Potency [7]: 48.6 µM (active) | Potency [19]: 24.4 µM (active) | Potency [8]: 24.4 µM (active) | Potency [9]: 43.4 µM (active) | Potency [20]: 24.4 µM (active) | Potency [10]: 38.6 µM (active) | Potency [11]: 43.4 µM (active) | Potency [12]: 48.6 µM (active) | Potency [14]: 24.4 µM (active) | Potency [15]: inactive | Potency [16]: 38.6 µM (active) | Potency [17]: inactive

CN(C)c1ccc(N=Nc2ccccc2)cc1
outcome [1]: inactive | Potency [4]: inactive | Potency [6]: inactive | Potency [7]: inactive | Potency [11]: inactive | Potency [12]: inactive | Potency [13]: inactive | Potency [14]: inactive | Potency [15]: inactive | Potency [17]: inactive
